# Test results from PubChem BioAssay AID743398 (Broad Institute, 2014).
# Screen size: about 300,000 compounds; about 3,600 (1.2%) were called active. The entries come from a sample that favours actives as a whole. Unmarked numbers belong to inactive results. No stated cut-off is given here; in the data, active means activation above about 30% (passing the limit was not always enough); inconclusive means no clear call, values can overlap the other calls.
# Experiment: activation of beta-catenin signaling reporter – cell-based, plate reader, single point, primary screen (AID 743398);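 further: 0% = neutral control wells and 100% = positive control wells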
# Settings: Wnt/beta-catenin reporter cell assay, activator, at 9.35 µM, hits give high values
row,Compound,activation
1,Cn1cnnc1SCC(=O)Nc1ccc(N2CCOCC2)cc1,-1.68%
2,CN1CCCCC(NC(=O)C(C)(C)C)C1=O (configuration not stated),-0.306%
3,CCCN1C(=O)c2[nH]nc(-c3ccccc3)c2C1c1ccccc1 (configuration not stated),0.123%
4,O=c1oc2ccccc2c(=O)c2ccccc12,-3.29%
5,COc1ccc(CNC(=O)c2ccc(-c3cccnc3)c3ccoc23)cc1OC,-3.07%
6,N#Cc1ccccc1NC(=O)c1ccc2c(c1)OCO2,3.38%
7,CN(C)c1ccc(CSc2ccccc2)cc1,2.13%
8,CC(C)c1ccc(/C=C/C(=O)NCCCN2CCOCC2)cc1,-3.21%
9,COc1ccc(Nc2nnc(C)c3ccccc23)cc1,1.79%
10,O=S(=O)(Nc1ccc2nc(-c3ccco3)[nH]c2c1)c1ccccc1,37.5% (active)
11,Nc1ccn([C@@H]2O[C@H](C(=O)N[C@H]3CCCCNC3=O)[C@@H](O)[C@H]2O)c(=O)n1,-3.4%
12,O=C(NC(=O)N1CCSCC1)c1c(Cl)cccc1Cl,31.3% (active)
13,C[C@H](O)[C@@H]1CN2CCc3ccc(-c4ccc5c(c4)OCO5)cc3[C@@H]2C[C@@H]1N(C)C(=O)C1CCCCC1,23.5%
14,FC(F)(F)c1ccnc(Oc2ccc(C3=NCCS3)cc2)c1,50.4% (active)
15,COCCCNC(=O)c1ccc(-c2c(C)noc2C)c2ccoc12,3.17%
16,C=CCN=C1NC(c2cccc(C(F)(F)F)c2)C(C(=O)OC)=C(C)N1C (configuration not stated),1.05%
17,CCOC(=O)C=Cc1ccc(C(=O)OCC)[nH]1,-4.57%
18,CC1(C(=O)Nc2cccc3cccnc23)CCN1C(=O)CCC1CCCC1 (configuration not stated),-4.88%
19,CC(=O)Nc1cccc(-c2csc(Nc3cccc(C)n3)n2)c1,26.8%
20,Fc1cccc(Cc2c(-c3cccc(Cl)c3)nc3ccc(Br)cn23)c1,16.8%
21,CC(C)NC(=O)N1Cc2cc(C(=O)NCC(F)(F)F)nc(-c3cccc(-c4cc5ccccc5o4)c3)c2[C@@H]1CCO,-2.74%
22,Cc1c(C(=O)NCC2CCCO2)sc2nc(-c3ccccc3)cn12 (configuration not stated),8.78%
23,O=C1Nc2ccccc2-n2nnnc2C1N1CCN(c2cccc(C(F)(F)F)n2)CC1 (configuration not stated),-4.31%

row,Compound,activation
1,O=C(COc1ccc([N+](=O)[O-])cc1)Nc1ccc(N2CCCC2)cc1,-2.41%
2,O=C(Nc1ccc2c(c1)OCCO2)C1CCCC1,-15.2%
3,O=C(Nc1ccc(Cl)cn1)c1ccccc1-c1ccccc1,-0.296%
4,NC(=O)CSc1nnc(NC(=O)c2ccc3ccccc3c2)s1,39.8% (active)
5,COc1ccc(C2=NN(C(=O)c3cccnc3)C(c3ccccc3)C2)cc1 (configuration not stated),1.72%
6,O=C(Nc1ncccc1O)c1ccc(C(=O)c2ccccc2)cc1,21.2%
7,N#CCCN(C(=O)Nc1ccc(Cl)c(Cl)c1)C1CCCCC1,2.31%
8,CN(Cc1ccccc1)S(=O)(=O)c1nnc(NC(=O)c2ccccc2F)s1,-0.354%
9,Cc1cccc(C(=O)OCC(=O)Nc2ccc(F)cc2)c1,-0.891%
10,COC(=O)[C@]12C[C@H](CC(=O)NCc3cccc(C(F)(F)F)c3)C(=O)N(Cc3ccc4c(c3)OCO4)C1=C[C@H](COCc1ccccc1)O[C@@H]2C,-11.9%
11,COc1ccc(OCCC(=O)c2ccc(OC)cc2)cc1,-1.86%
12,COc1ccc(-c2ccccc2C2Cc3nnccc3CN2C(=O)Nc2ccccc2)cc1 (configuration not stated),-2.13%
13,CC(C)C[C@H](NC(=O)C1CCC(CNC(=O)[C@@H]2CCCN2C(=O)OC(C)(C)C)CC1)C(=O)O (some centres not stated),1.33%
14,CCc1ccc(C2=CC(=O)CC(C)(C)C2=O)cc1,-1.61%
15,Cc1ccc(-n2ncc3c(Nc4cccc(C(=O)O)c4)ncnc32)cc1,42.2% (active)
16,COc1ccc(C2C(C#N)=C(N)N(c3ncn[nH]3)C3=C2C(=O)CCC3)cc1 (configuration not stated),43.2% (active)
17,COc1ccc(Cn2c(-c3ccc(Cl)cc3)c[n+]3ccccc23)cc1,68.9% (active)
18,CCOC(=O)N1CCN(C(=O)C[C@H]2C[C@@]3(C(=O)OC)C(=C[C@H](C4CCCC4)O[C@@H]3C)N(Cc3ccccc3)C2=O)CC1,-4.54%
19,O=C(/C=C/c1ccc([N+](=O)[O-])o1)NNC(=O)c1ccc(F)cc1,37.2% (active)
20,CCCCCn1nnnc1-c1nc2cc3ccccc3cc2[nH]c1=O,-1.88%
21,COC(=O)c1sccc1NC(=O)c1ccc(Cl)cc1,-0.421%
22,CCOC(=O)N1CCN(C(=O)C[C@@H]2C[C@@]3(C(=O)OC)CCCCC=C3N(CCC3=CCCCC3)C2=O)CC1,-3.76%
23,O=CNc1cc(-c2ccc(C(=O)N3CCOCC3)cc2)cn2c(-c3ccc(F)cc3)cnc12,-3.58%

row,Compound,activation
1,CCCc1cc(C(=O)Nc2ccc(Cl)cn2)cs1,39.5% (active)
2,CC(C)c1ccc(S(=O)(=O)N2CCN(C(=O)c3ccc(N4CCCC4)c([N+](=O)[O-])c3)CC2)cc1,-1.38%
3,CC(C)Oc1ccc(CN2CCC2(C)C(=O)NCc2ccc(C(F)(F)F)cc2)cc1 (configuration not stated),-2.84%
4,Cc1cccc(NC(=O)Nc2ccc3c(c2)OCO3)n1,44.4% (active)
5,C[C@@H]1Cn2cnc(C(=O)Nc3ccc(CNC(=O)OC(C)(C)C)cc3)c2C(=O)N1,-0.752%
6,CC(=O)c1ccc(S(=O)(=O)NCC2CCN(C(=O)C(=O)c3cccs3)CC2)cc1,-0.884%
7,Cc1cc(C)nc(N2CCC(C(=O)Nc3ccc4c(c3)OCCO4)CC2)n1,-5.24%
8,Cc1ccc(NC(=O)c2csc3c2CCCC3)cc1,33.5% (active)
9,CCN1CCN(C(c2cccnc2)c2cc(Cl)c3cccnc3c2O)CC1 (configuration not stated),61.4% (active)
10,c1ccc2sc(NN=C3CCCC3)nc2c1,52.4% (active)
11,O=C(N/N=C/c1ccco1)c1csc2c1CCCC2,14.7%
12,COC(=O)c1ccc(CN2C(=O)[C@]3(OCCC=C[C@H]3C)c3c(Br)cccc32)cc1,-10.3%
13,O=C(N/N=C/c1cccc([N+](=O)[O-])c1)c1ccncc1,-0.352%
14,CC1(C)CC(=O)C=C(c2ccc(COC(=O)c3cc(F)cc(F)c3)cc2)C1=O,0.449%
15,COC(=O)Cc1[nH]n(-c2nc3ccccc3s2)c(=O)c1C(C)=Nc1ccc(OC)cc1,-8.84%
16,CCOC(=O)[C@]12CCC=C1N(Cc1ccco1)C(=O)[C@H](CC(=O)NCc1cccc(C(F)(F)F)c1)C2,-1.73%
17,Nc1ccc(-c2nnc(-c3ccccc3)o2)cc1,2.79%
18,COc1cc(/C=N/Nc2nc3ccccc3s2)ccc1O,76.9% (active)
19,O=C(Nc1ccc(NC(=O)c2ccccc2F)cc1)c1ccccc1F,-1.97%
20,COc1ccc(C(=O)NCc2ccc(Cl)cc2)cc1S(=O)(=O)N1CCCC1,-0.0405%
21,O=C(c1ccc(Cl)cc1)n1cnc2ccccc21,0.992%
22,Cc1ccnc(NC(=O)CCNS(=O)(=O)c2ccc(C)c(C)c2)c1,35.8% (active)
23,CC1C(C)N(C(=O)CCl)c2ccccc2N1C(=O)CCl (configuration not stated),-5.8%

row,Compound,activation
1,COC(=O)c1c(-c2ccc(OC)cc2)c2c(c3c4ccccc4n(S(=O)(=O)c4ccc(C)cc4)c13)C(=O)N(C)C2,-6.59%
2,Cc1noc(C)c1C(=O)Nc1ccccn1,-1.19%
3,CN(Cc1ccc(C(F)(F)F)cc1)C(=O)[C@H]1O[C@@H](n2cnc3c(N)ncnc32)[C@H](O)[C@@H]1O,-3.24%
4,CCOC(=O)N1CCC(Nc2c(NCCCN3CCN(c4ccc(OC)cc4)CC3)c(=O)c2=O)CC1,33.6% (active)
5,CC(=O)c1ccc(Nc2nc(C(N)c3ccccc3Cl)cs2)cc1 (configuration not stated),-4.58%
6,COc1ccc(-c2cn3cccnc3n2)cc1,26.2%
7,Cc1cc(OCc2cc(C(=O)NCc3cc(C(C)C)no3)no2)cc(C)c1Cl,40.5% (active)
8,Cc1cccc(Nc2nc(-c3ccccc3)cs2)n1,19.7%
9,Cn1cccc1C(=O)OCC(=O)c1ccc(Br)s1,47.9% (active)
10,COc1ccc2oc(N)nc2c1,2.19%
11,CCOC(=O)c1c(NC(=S)SC)sc(C(=O)N2CCc3ccccc3C2)c1C,-0.956%
12,Cc1ccc2nc(-c3ccc(CN4CCC(n5cc(-c6ccccc6)[nH]c5=O)CC4)cc3)c(-c3ccccc3)nc2c1,-0.633%
13,N#CC1=C(N)N(c2ccccc2)C2=C(C(=O)CCC2)C1c1ccccc1 (configuration not stated),-0.648%
14,COc1cccc(CNC(=O)[C@H]2CCCN2C(=O)[C@H]2CCCN2C(=O)C2CCCCC2)c1,0.974%
15,Cc1nn(-c2ccccc2)c(-n2cccc2)c1C(=O)O,-0.442%
16,COc1cc(OC)cc(-c2cc3ccc(F)cc3cn2)c1,42.1% (active)
17,C=CC1=CCN(S(=O)(=O)C(C)(C)C)[C@@H]1CCO,-5.37%
18,Cc1cc(Br)cn2c(Cc3ccccc3C(F)(F)F)c(-c3ccc(C#N)cc3)nc12,-2.44%
19,COc1ccc(Cn2c(=O)oc3ccccc32)cc1,8.74%
20,CC(=O)Nc1cnc(-c2ccc(O)cc2C)cn1,-0.836%
21,O=C(Cn1c(=S)nc2ccccn21)N1CCc2ccccc2C1,17.7%
22,COc1ccc(-c2cc(C(=O)NCCCn3ccnc3)no2)cc1,6.05%
23,COC(=O)[C@]12C[C@H](CC(=O)NCCc3ccccc3OC)C(=O)N(Cc3ccccc3)C1=C[C@H](C(C)C)O[C@@H]2C1CC1,-2.31%
